Records with an inconclusive call do not appear. A number with no mark means an inactive call. Calls come from the whole dose curve; as a rule, active = well fitted inhibition curve with a large enough effect; inconclusive = small, poorly fitted or top-dose-only effect; inactive = flat fitted curve, though single readings scatter.
% is set by controls: 0 for no effect and ±100 for the full control effect.

This assay can be described thus: qHTS to identify inhibitors of the type 1 interferon - major histocompatibility complex class I in skeletal muscle: primary screen against the NCATS Pharmaceutical Collection (AID 1347407).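 Note: luminescence of HiBiT knocked into endogenous HLA-B as interferon-induced MHC class I level.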 As to conditions: human skeletal muscle cells, IFN-b-induced MHC-I HiBiT luminescence, 24 h; series mostly up to 45.9 µM; activity change, negative = inhibition: at the top concentration. In outline:
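Compounds […] were added to CRISPR-engineered HLA-B-HiBiT C25cl48 human myoblasts with 4.0 ng/ml IFN-beta. After 24 hrs at 37 C, cells were lysed and HiBiT luminescence measured.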
In general terms: Quantitative high-throughput screening tests each substance at several concentrations.
In the case of `CCN(CC)CCOC(=O)C1(c2ccccc2)CCCC1`, the “activity change, negative = inhibition” value is 1.02%.
Turning to `Clc1cccc(C(c2ccc3nc[nH]c3c2)n2ccnc2)c1` (stereo not drawn), the “activity change, negative = inhibition” value is 4.39%.
On to `COc1ccc2c(c1)c1c3n2CCN(C)C3=NCC1`, for which the “activity change, negative = inhibition” value was -15.1%.
In the case of `CCCN(CCC)S(=O)(=O)c1ccc(C(=O)O)cc1`, the “activity change, negative = inhibition” value is -6.96%.
As for `CCN1CCCC(OC(=O)C(c2ccccc2)c2ccccc2)C1` (stereo not drawn), the figure is 3.99%.
For `Nc1ccc(C(=O)NCC(=O)O)cc1`, the “activity change, negative = inhibition” value is 3.3%.
`Cc1ccc(O)c([C@H](CCN(C(C)C)C(C)C)c2ccccc2)c1`: the “activity change, negative = inhibition” value is -23.1%.
Regarding `NS(=O)(=O)c1cc2c(cc1Cl)NC(CC1CCCC1)NS2(=O)=O` (stereo not drawn), the “activity change, negative = inhibition” value was -4.54%.
As for `CCOC(=O)C(C#N)=C(c1ccccc1)c1ccccc1`, the “activity change, negative = inhibition” value is -5.21%.
Regarding `CN(C)C(=O)Nc1ccc(Cl)c(Cl)c1`, the “activity change, negative = inhibition” value is -6.33%.
For `C[N+]1(C)CCC(=C(c2ccccc2)c2ccccc2)CC1`, the “activity change, negative = inhibition” value is -6.49%.
With `COC(=O)C(c1ccccc1Cl)N1CCc2sccc2C1` (stereo not drawn), the “activity change, negative = inhibition” value was -17%.
Then `CN1CCN(c2cc3c(cc2F)c(=O)c(C(=O)O)cn3-c2ccc(F)cc2)CC1`, with -9.9%.
Turning to `O=C1OC2(c3ccccc31)c1cc(Br)c(O)c(Br)c1Oc1c2cc(Br)c(O)c1Br`, the “activity change, negative = inhibition” value was -15.8%.
Then `CCN1/C(=C/C=C/c2sc3ccccc3[n+]2CC)Sc2ccccc21`, with 5.88% [at 19 µM].
`CCCCOC(=O)CC(CC(=O)OCCCC)(OC(C)=O)C(=O)OCCCC`: the “activity change, negative = inhibition” value was -12.7%.
As to `FC(F)(F)C(F)(F)C(F)(F)C(F)(F)C(F)(F)C(F)(F)C(F)(F)C(F)(F)Br`, the “activity change, negative = inhibition” value was -10.5%.
Regarding `Nc1nc(N)c(-c2ccccc2)s1`, the “activity change, negative = inhibition” value is 21%.
For `CCN(CC)CCNC(=O)COc1ccc(OC)cc1`, the “activity change, negative = inhibition” value was 0.899%.
With `C#C[C@]1(O)CC[C@H]2[C@@H]3CCc4cc(OC)ccc4[C@H]3CC[C@@]21C`, the “activity change, negative = inhibition” value was 1.72%.
For the compound `COc1ccc(-c2cc(C(F)F)nn2-c2ccc(S(N)(=O)=O)cc2)cc1F`, the “activity change, negative = inhibition” value was -1.62%.
Then `CN(C)CCOC(=O)C(c1ccccc1)C1(O)CCCC1` (stereo not drawn), with -2.19%.
Then `CC(=O)Nc1ccc(OCC(O)CNC(C)C)cc1` (stereo not drawn), with 0.665%; and `COc1ccc(CCN(C)CCCN2CCc3cc(OC)c(OC)cc3CC2=O)cc1OC`, with 6.91%.
`CCOc1cc(OCC)c(C(=O)CCC(=O)O)cc1OCC`: the “activity change, negative = inhibition” value is -4.09%.
With `CCCCCCCCCCCCCCCC(=O)O`, the “activity change, negative = inhibition” value was -4.32%.
Regarding `C#C[C@]1(O)CC[C@H]2[C@@H]3CCC4=CC(=O)CC[C@@H]4[C@H]3CC[C@@]21CC`, the “activity change, negative = inhibition” value was 13.5%.
For the compound `CCCCCCCCOc1ccc(C(=O)c2ccccc2)c(O)c1`, the “activity change, negative = inhibition” value was -9.96%.
Consider `NCCNC(=O)c1ccc(Cl)cn1`, for which the “activity change, negative = inhibition” value is -1.32%.
Turning to `COc1cc(C(=S)N2CCOCC2)ccc1O`, the “activity change, negative = inhibition” value was -6.84%.
`COc1ccc(/C=N/NC(=O)c2ccncc2)cc1OC`: the “activity change, negative = inhibition” value is 14.3%.
For the compound `CC(=O)O[C@H]1C[C@@H]2CC[C@@H]3[C@H](CC[C@@]4(C)[C@H]3C[C@H]([N+]3(C)CCCCC3)[C@@H]4OC(C)=O)[C@@]2(C)C[C@@H]1N1CCCCC1`, the “activity change, negative = inhibition” value was 18.5%.
Regarding `Oc1ccccc1C=NCc1ccccc1`, the “activity change, negative = inhibition” value is -3.69%.
In the case of `C/C=C/c1ccc(O)c(OC)c1`, the “activity change, negative = inhibition” value was -4.44%.
`C=CCN1CCc2nc(N)sc2CC1`: the “activity change, negative = inhibition” value is 0.526%.
On to `Cc1cc(NS(=O)(=O)c2ccc(N)cc2)nc(C)n1`, for which the “activity change, negative = inhibition” value is 0.709%.
Regarding `COc1ccc(C(=O)c2ccccc2)c(O)c1`, the “activity change, negative = inhibition” value is -3.97%.
Regarding `OC1C(O)C(O)C(O)C(O)C1O` (stereo not drawn), the “activity change, negative = inhibition” value was 0.062%.

The values above are taken from PubChem BioAssay (NCATS).
